# Active and inactive are the calls of the source.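 How the source made its calls, unless noted: active means normalized viability below 100% at a tested concentration; inactive means the rest.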 Where a SMILES comes first, the peptide text is derived from it. Peptide text beside a SMILES is read from it. The star is where a group is joined. * marks the point of attachment. Cbz = O=C(OCc1ccccc1)*; CH2F = FC*
# Legend:
# [1] = compounds altering viability of human ES cells (AID 493140; call rule not given here;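 further: cells exposed to compounds for four days before counting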); settings: human embryonic stem cell survival screen; stronger effect = higher value
# [2] = viability loss with induced miR-34 in A549 – imaging, A549 dox-inducible miR-34, nuclei and caspase counts, primary screen (AID 1347080;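 active means compounds whose cell count with miR-34 switched on is under 0.7 times the count with it off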); settings: A549 miR-34 inducible, Hoechst nuclei count, 48 h
# [3] = chitosan synthesis blockers in C. neoformans – flow cytometry, Cibacron Brilliant Red staining (AID 1347148; call rule not given here;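 further: compound exposure lasted three days at 37 degrees C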); settings: Cryptococcus neoformans chitosan, stronger effect = lower value; at 10 µM unless noted
# [4] = target: Mitogen-activated protein kinase 7 (Homo sapiens) (UniProt Q13164); test: Gal4-ERK5 driven luciferase induction – cell-based, HTS, primary screen (AID 1508626;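 active means luciferase signal above three times the same-plate solvent-only control wells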;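 further: luciferase driven by Gal4-ERK5 fusion binding five Gal4 sites before minimal TATA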); settings: HeLa Gal4-ERK5 transactivation, 18 h, at 5 µM, stronger effect = higher value
# Mitogen-activated protein kinase 7 (Homo sapiens), sequence (Q13164 whole entry, looked up, the tested form may be a part): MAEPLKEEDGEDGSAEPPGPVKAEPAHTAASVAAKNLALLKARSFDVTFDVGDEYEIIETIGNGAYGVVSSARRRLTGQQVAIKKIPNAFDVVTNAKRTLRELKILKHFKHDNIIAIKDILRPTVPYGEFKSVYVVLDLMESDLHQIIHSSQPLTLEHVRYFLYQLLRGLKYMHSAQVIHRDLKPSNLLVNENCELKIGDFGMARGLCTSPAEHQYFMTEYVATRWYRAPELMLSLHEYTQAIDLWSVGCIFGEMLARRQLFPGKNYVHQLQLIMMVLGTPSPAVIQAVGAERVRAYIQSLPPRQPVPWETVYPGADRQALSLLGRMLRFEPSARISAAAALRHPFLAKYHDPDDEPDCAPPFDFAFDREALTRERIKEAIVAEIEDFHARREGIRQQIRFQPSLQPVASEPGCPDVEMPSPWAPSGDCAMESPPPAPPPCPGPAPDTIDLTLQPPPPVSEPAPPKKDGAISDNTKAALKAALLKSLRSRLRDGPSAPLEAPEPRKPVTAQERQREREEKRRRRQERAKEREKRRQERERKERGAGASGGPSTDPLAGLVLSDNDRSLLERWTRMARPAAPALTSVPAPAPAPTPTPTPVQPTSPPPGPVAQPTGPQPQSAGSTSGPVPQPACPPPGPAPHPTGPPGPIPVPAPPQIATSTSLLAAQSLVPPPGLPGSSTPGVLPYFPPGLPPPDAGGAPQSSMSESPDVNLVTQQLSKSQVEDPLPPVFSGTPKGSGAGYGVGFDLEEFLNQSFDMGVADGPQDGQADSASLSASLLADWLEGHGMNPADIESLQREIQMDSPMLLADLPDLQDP
# [5] = drug combination growth inhibition, ovarian cancer – cell-based, oncology-focused library, rucaparib conditional, profiling panel (AID 1508598); settings: patient-derived ovarian cancer cells, CellTiter-Glo viability, 144 h, stronger effect = lower value
# [6] = compounds altering circadian rhythm period length – cell-based, LOPAC library, luminescence reporter (AID 2774; call rule not given here;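 further: values are relative to mean of DMSO wells on each plate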); settings: circadian reporter cells, at 7 µM, actives lie on both sides
# [7] = stronger effect = lower value, cell number ratio, induced over uninduced
# [8] = measured here: relative caspase fold change +Dox/-Dox
# [9] = measured here: total cells with miR-34 induction, stronger effect = lower value
# [10] = measured here: total cells without miR-34 induction
smiles,measurement,setting,value
CCCCC/C=C\CC1OC1CCCCCCCC(=O)O (centres undefined),survival,[1],79.6 (inactive)
same,fold change,[2]; [7],0.903 (inactive)
same,fold change,[2]; [8],1.25
same,cell count,[2]; [9],5290
same,cell count,[2]; [10],5850
same,fold fluorescence,[3],2.8 [at 1 µM] (inactive)
CC(C)c1cccc(O)c(=O)c1,fold change,[2]; [7],0.903 (inactive)
same,fold change,[2]; [8],1.02
same,cell count,[2]; [9],1840
same,cell count,[2]; [10],2030
same,fold fluorescence,[3],10.2 [at 304.5 µM] (inactive)
same,luciferase signal,[4],44 AU (inactive)
COCCCCCCCCCCCC(=O)O,survival,[1],81.7 (inactive)
same,fold change,[2]; [7],0.981 (inactive)
same,fold change,[2]; [8],1.11
same,cell count,[2]; [9],5900
same,cell count,[2]; [10],6020
same,fold fluorescence,[3],7.84 (inactive)
CCCCC[C@H](O)C/C=C1/C(=O)C=C[C@@H]1C/C=C\CCCC(=O)O,survival,[1],95.5 (inactive)
same,fold change,[2]; [7],0.887 (inactive)
same,fold change,[2]; [8],0.855
same,cell count,[2]; [9],5300
same,cell count,[2]; [10],5980
same,fold fluorescence,[3],4.79 (inactive)
CCCCC/C=C\C/C=C\C/C=C\C=C\C(=O)CCCC(=O)O,survival,[1],84.8 (inactive)
same,fold change,[2]; [7],0.886 (inactive)
same,fold change,[2]; [8],1.22
same,cell count,[2]; [9],5820
same,cell count,[2]; [10],6560
same,fold fluorescence,[3],3.82 [at 1 µM] (inactive)
CCC(C)[C@@H](CO[C@@H](Cc1ccccc1)C(=O)N[C@@H](CCS(C)(=O)=O)C(=O)OC(C)C)NC[C@@H](N)CS (some centres undefined),fold change,[2]; [7],0.946 (inactive)
same,fold change,[2]; [8],1.27
same,cell count,[2]; [9],3500
same,cell count,[2]; [10],3700
same,fold fluorescence,[3],3.05 [at 89.3 µM] (inactive)
COC(=O)C[C@H](NC(=O)[C@H](C)NC(=O)[C@@H](NC(=O)OCc1ccccc1)C(C)C)C(=O)CF (Cbz-Val-Ala-Asp(OMe)-CH2F),fold change,[2]; [7],0.848 (inactive)
same,fold change,[2]; [8],0.772
same,cell count,[2]; [9],5320
same,cell count,[2]; [10],6270
same,fold fluorescence,[3],3.45 [at 107 µM] (inactive)
same,viability,"[5]; at 0.000305 µM, OCI-C5x cells, with rucaparib 10 µM, 100% = cells with rucaparib alone",111% (inactive)
same,viability,"[5]; at 0.000305 µM, OCI-C5x cells, without rucaparib",113% (inactive)
same,viability,"[5]; at 0.000305 µM, OCI-P5x cells, with rucaparib 20 µM, 100% = cells with rucaparib alone",101% (inactive)
same,viability,"[5]; at 0.000305 µM, OCI-P5x cells, without rucaparib",108% (inactive)
same,viability,"[5]; at 0.00122 µM, OCI-C5x cells, with rucaparib 10 µM, 100% = cells with rucaparib alone",113% (inactive)
same,viability,"[5]; at 0.00122 µM, OCI-C5x cells, without rucaparib",122% (inactive)
same,viability,"[5]; at 0.00122 µM, OCI-P5x cells, with rucaparib 20 µM, 100% = cells with rucaparib alone",104% (inactive)
same,viability,"[5]; at 0.00122 µM, OCI-P5x cells, without rucaparib",107% (inactive)
same,viability,"[5]; at 0.00488 µM, OCI-C5x cells, with rucaparib 10 µM, 100% = cells with rucaparib alone",106% (inactive)
same,viability,"[5]; at 0.00488 µM, OCI-C5x cells, without rucaparib",114% (inactive)
same,viability,"[5]; at 0.00488 µM, OCI-P5x cells, with rucaparib 20 µM, 100% = cells with rucaparib alone",102% (inactive)
same,viability,"[5]; at 0.00488 µM, OCI-P5x cells, without rucaparib",112% (inactive)
same,viability,"[5]; at 0.0195 µM, OCI-C5x cells, with rucaparib 10 µM, 100% = cells with rucaparib alone",113% (inactive)
same,viability,"[5]; at 0.0195 µM, OCI-C5x cells, without rucaparib",119% (inactive)
same,viability,"[5]; at 0.0195 µM, OCI-P5x cells, with rucaparib 20 µM, 100% = cells with rucaparib alone",110% (inactive)
same,viability,"[5]; at 0.0195 µM, OCI-P5x cells, without rucaparib",102% (inactive)
same,viability,"[5]; at 0.0781 µM, OCI-C5x cells, with rucaparib 10 µM, 100% = cells with rucaparib alone",110% (inactive)
same,viability,"[5]; at 0.0781 µM, OCI-C5x cells, without rucaparib",120% (inactive)
same,viability,"[5]; at 0.0781 µM, OCI-P5x cells, with rucaparib 20 µM, 100% = cells with rucaparib alone",108% (inactive)
same,viability,"[5]; at 0.0781 µM, OCI-P5x cells, without rucaparib",111% (inactive)
same,viability,"[5]; at 0.313 µM, OCI-C5x cells, with rucaparib 10 µM, 100% = cells with rucaparib alone",104% (inactive)
same,viability,"[5]; at 0.313 µM, OCI-C5x cells, without rucaparib",118% (inactive)
same,viability,"[5]; at 0.313 µM, OCI-P5x cells, with rucaparib 20 µM, 100% = cells with rucaparib alone",96.2% (active)
same,viability,"[5]; at 0.313 µM, OCI-P5x cells, without rucaparib",107% (inactive)
same,viability,"[5]; at 1.25 µM, OCI-C5x cells, with rucaparib 10 µM, 100% = cells with rucaparib alone",117% (inactive)
same,viability,"[5]; at 1.25 µM, OCI-C5x cells, without rucaparib",115% (inactive)
same,viability,"[5]; at 1.25 µM, OCI-P5x cells, with rucaparib 20 µM, 100% = cells with rucaparib alone",103% (inactive)
same,viability,"[5]; at 1.25 µM, OCI-P5x cells, without rucaparib",106% (inactive)
same,viability,"[5]; at 5 µM, OCI-C5x cells, with rucaparib 10 µM, 100% = cells with rucaparib alone",115% (inactive)
same,viability,"[5]; at 5 µM, OCI-C5x cells, without rucaparib",119% (inactive)
same,viability,"[5]; at 5 µM, OCI-P5x cells, with rucaparib 20 µM, 100% = cells with rucaparib alone",106% (inactive)
same,viability,"[5]; at 5 µM, OCI-P5x cells, without rucaparib",108% (inactive)
NCCNS(=O)(=O)c1cccc2cnccc12,period change,[6],0.39 h (inactive)
same,survival,[1],266 (active)
same,fold change,[2]; [7],1.1 (inactive)
same,fold change,[2]; [8],1.06
same,cell count,[2]; [9],3580
same,cell count,[2]; [10],3260
same,fold fluorescence,[3],3.25 [at 154.2 µM] (inactive)
O=C[C@@H]1CCCN1C(=O)[C@@H]1CCCN1C(=O)OCc1ccccc1 (Cbz-Pro-Pro-aldehyde),fold change,[2]; [7],0.854 (inactive)
same,fold change,[2]; [8],1.14
same,cell count,[2]; [9],5160
same,cell count,[2]; [10],6040
same,fold fluorescence,[3],5.13 [at 151.3 µM] (inactive)
CCCCC/C=C\C/C=C\C/C=C\C/C=C\CCCC(=O)O[C@@H](CO)COCCCCCCCCCCCCCCCC,survival,[1],92.7 (inactive)
same,fold change,[2]; [7],0.961 (inactive)
same,fold change,[2]; [8],1.06
same,cell count,[2]; [9],5620
same,cell count,[2]; [10],5840
same,fold fluorescence,[3],5.56 (inactive)
CCCCC[C@H](O)/C=C/C=C\C/C=C\C/C=C\CCCC(=O)O,survival,[1],53.7 (inactive)
same,fold change,[2]; [7],1.03 (inactive)
same,fold change,[2]; [8],1.58
same,cell count,[2]; [9],5880
same,cell count,[2]; [10],5700
same,fold fluorescence,[3],4.64 [at 1 µM] (inactive)
C[C@H]([C@H](C)N1CC(=O)NC(=O)C1)N1CC(=O)NC(=O)C1,fold change,[2]; [7],0.938 (inactive)
same,fold change,[2]; [8],0.644
same,cell count,[2]; [9],1940
same,cell count,[2]; [10],2070
same,fold fluorescence,[3],4.39 [at 177.1 µM] (inactive)
CC/C=C\C/C=C\C/C=C\CCCCCCCCCCCC(=O)O,survival,[1],81.8 (inactive)
same,fold change,[2]; [7],0.989 (inactive)
same,fold change,[2]; [8],0.936
same,cell count,[2]; [9],5970
same,cell count,[2]; [10],6030
same,fold fluorescence,[3],4.89 (inactive)
CC(C)n1cnc2c(NCc3ccccc3)nc(NCCO)nc21,survival,[1],106 (inactive)
same,fold change,[2]; [7],1.14 (inactive)
same,fold change,[2]; [8],1.24
same,cell count,[2]; [9],2020
same,cell count,[2]; [10],1780
same,fold fluorescence,[3],3.89 [at 153.2 µM] (inactive)
CCCCCCCCCCOCCC(=O)O,survival,[1],53.3 (inactive)
same,fold change,[2]; [7],0.905 (inactive)
same,fold change,[2]; [8],1.29
same,cell count,[2]; [9],5410
same,cell count,[2]; [10],5970
same,fold fluorescence,[3],6.36 (inactive)
